The nature of experiment [1]: NCI Yeast Anticancer Drug Screen. Data for the rad50 strain (AID 155).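 Note: 0% = growth of vehicle-only cultures of the same strain.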 Conditions: S. cerevisiae rad50 strain growth inhibition, stronger effect = higher value. The procedure, abridged:
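Cells are treated with compound, grown, and their growth is then scored against vehicle-only cultures of the same repair-deficient yeast strain.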

The nature of experiment [2]: NCI Yeast Anticancer Drug Screen. Data for the mec2-1 strain (AID 157). The settings on record: S. cerevisiae mec2-1 strain, stronger effect = higher value. The gist of the method: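 mec2-1 yeast strain, carrying an alteration in DNA damage repair or cell cycle control, was exposed to compounds; growth inhibition was measured relative to vehicle-treated controls.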
Experiment [3] is described as follows: NCI Yeast Anticancer Drug Screen. Data for the sgs1 mgt1 strain (AID 161).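 Note: 0% = growth of cultures given vehicle only.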 The settings on record: S. cerevisiae sgs1 mgt1 strain, stronger effect = higher value. The procedure, abridged: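 Percent growth inhibition was derived by comparing compound-exposed mutant yeast with vehicle-exposed cultures. The strain carries alterations in DNA damage repair.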
Experiment [4] can be described thus: NCI Yeast Anticancer Drug Screen. Data for the cln2 rad14 strain (AID 165).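 Note: 0% = growth equal to vehicle treated cultures.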 The settings on record: S. cerevisiae cln2 rad14 strain, stronger effect = higher value. The procedure, abridged: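 Yeast carrying cln2 and rad14 alterations (cell cycle control and DNA damage repair) were exposed to compounds. Growth inhibition was measured against vehicle-treated controls.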

A short description of experiment [5]: NCI Yeast Anticancer Drug Screen. Data for the mlh1 rad18 strain (AID 175). The settings on record: S. cerevisiae mlh1 rad18 strain growth inhibition, stronger effect = higher value. The gist of the method:
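Growth inhibition of the yeast strain was measured after compound exposure and expressed relative to vehicle-treated controls. The strain carries defined defects in DNA damage repair.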

Experiment [6] can be described thus: NCI Yeast Anticancer Drug Screen. Data for the bub3 strain (AID 167). The settings on record: S. cerevisiae bub3 mutant strain, stronger effect = higher value. The gist of the method: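 Part of a panel of yeast mutants defective in DNA damage repair or cell cycle regulation. Each strain is grown with compound, and inhibition is calculated relative to solvent-treated cultures.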

The mark [7] stands for this setting: at 5.0 µM (retest, dose inferred, filed as 0.5).
The mark [8] stands for this setting: at 50.0 µM (retest, dose inferred, filed as 5.0).

“And” between values parts separate entries of the source, which are not always exact repeats. Identical values can stand only once. About 79,000 compounds went through this panel and 15% of them were active in at least one assay; those are over-represented in the sample as a whole. A number with no mark means an inactive call. The source made the active and inactive calls. Cut-off read from the data, not from the text of the source: active = growth inhibition above about 70%; inactive = the rest.

For the compound `O=C(O)CCC(=O)c1ccc2c(c1)CCCC2`, the growth inhibition is -5% in experiment [1] (setting [7]); -1% in experiment [1] (setting [8]); 71.7% (active) in experiment [1] (at 50.0 µM); -9% in experiment [2] (setting [7]); 19% in experiment [2] (setting [8]); 42.1% in experiment [2] (at 50.0 µM). The growth inhibition in experiment [3] (setting [7]) was -5%; in experiment [3] (setting [8]), 0%; in experiment [3] (at 50.0 µM), 77.2% (active); in experiment [4] (setting [7]) it was 1%; in experiment [4] (setting [8]) it was 25%; in experiment [4] (at 50.0 µM) it was -24.1%. Further, the growth inhibition in experiment [5] (setting [7]) was 0%; in experiment [5] (setting [8]), -6%; in experiment [5] (at 50.0 µM), 77.6% (active).
Consider `Cc1nc2c(cnn2C)cc1CCc1ccccc1`, for which the growth inhibition was 2% in experiment [1] (setting [7]); 16% in experiment [1] (setting [8]); 14.7% in experiment [1] (at 50.0 µM); 3% in experiment [2] (setting [7]); 35% in experiment [2] (setting [8]); 3.9% in experiment [2] (at 50.0 µM). For the same compound, the growth inhibition in experiment [3] (setting [7]) was 5%; in experiment [3] (setting [8]), 53%; in experiment [3] (at 50.0 µM), 19.6%; in experiment [4] (setting [7]) it was 12%; in experiment [4] (setting [8]), 50%; in experiment [4] (at 50.0 µM) it was 25.1%. Moreover, the growth inhibition is 8% in experiment [5] (setting [7]), 39% in experiment [5] (setting [8]) and 23.6% in experiment [5] (at 50.0 µM).
As for `O=C(O)c1cc2ccc(Cl)cc2c2c1C(=O)c1cc(Cl)ccc1-2`, the growth inhibition in experiment [1] (setting [7]) was 12%; in experiment [1] (setting [8]), 50%; in experiment [1] (at 50.0 µM), 90.3% (active); in experiment [2] (setting [7]), 0%; in experiment [2] (setting [8]) it was 33%; in experiment [2] (at 50.0 µM), 57.5%. Besides, the growth inhibition was -3% in experiment [4] (setting [7]); 39% in experiment [4] (setting [8]); 77.3% (active) in experiment [4] (at 50.0 µM); -2% in experiment [6] (setting [7]); 33% in experiment [6] (setting [8]); 82% (active) in experiment [6] (at 50.0 µM). The growth inhibition is -4% in experiment [5] (setting [7]), 46% in experiment [5] (setting [8]) and 84.5% (active) in experiment [5] (at 50.0 µM).
With `CCOC(CCl)Oc1c(C(C)C)cc(C(C)C)c(Cl)c1C` (stereo not drawn), the growth inhibition in experiment [1] (setting [7]) was 0%; in experiment [1] (setting [8]), 20%; in experiment [1] (at 50.0 µM), 97.5% (active); in experiment [2] (setting [7]) it was -1%; in experiment [2] (setting [8]), 57%; in experiment [2] (at 50.0 µM), 96.7% (active). Further, the growth inhibition in experiment [3] (setting [7]) was 1%; in experiment [3] (setting [8]), 49%; in experiment [3] (at 50.0 µM), 97.7% (active); in experiment [6] (setting [7]) it was -3%; in experiment [6] (setting [8]), 19%; in experiment [6] (at 50.0 µM) it was 97.3% (active). Besides, the growth inhibition in experiment [5] (setting [7]) is -1%; in experiment [5] (setting [8]), 27%; in experiment [5] (at 50.0 µM), 95% (active).
On to `Cn1c(-c2ccc(/C=N/NC(=S)N/N=C/c3ccc(-c4c[n+]5ccsc5n4C)cc3)cc2)c[n+]2ccsc12`, for which the growth inhibition in experiment [1] (setting [7]) is 72% (active); in experiment [1] (setting [8]), 95% (active); in experiment [1] (at 50.0 µM), 88.6% (active); in experiment [2] (setting [7]), 66%; in experiment [2] (setting [8]), 98% (active); in experiment [2] (at 50.0 µM) it was 91.2% (active). Besides, the growth inhibition in experiment [4] (setting [7]) was 34%; in experiment [4] (setting [8]), 91% (active); in experiment [4] (at 50.0 µM), 86.4% (active); in experiment [6] (setting [7]), 60%; in experiment [6] (setting [8]) it was 89% (active); in experiment [6] (at 50.0 µM), 90.3% (active). In addition, the growth inhibition in experiment [5] (setting [7]) was 72% (active); in experiment [5] (setting [8]), 97% (active); in experiment [5] (at 50.0 µM), 88% (active).
Take `O=C(O)CCC(O)=C1S(=O)(=O)OCCOS1(=O)=O`: the growth inhibition in experiment [1] (setting [7]) is -21%; in experiment [1] (setting [8]) it was 16%; in experiment [1] (at 50.0 µM), 36%; in experiment [2] (setting [7]), -8%; in experiment [2] (setting [8]), 10%; in experiment [2] (at 50.0 µM) it was 4.25%. The growth inhibition in experiment [3] (setting [7]) is -16%; in experiment [3] (setting [8]) it was -3%; in experiment [3] (at 50.0 µM), -1.5%; in experiment [6] (setting [7]), -18%; in experiment [6] (setting [8]), 3%; in experiment [6] (at 50.0 µM), 15.7%. Further, the growth inhibition is -17% in experiment [5] (setting [7]), -28% in experiment [5] (setting [8]) and 8.3% in experiment [5] (at 50.0 µM).
In the case of `CN(C)C=Nc1ccc2nonc2c1`, the growth inhibition in experiment [1] (setting [7]) was 15%; in experiment [1] (setting [8]), 24%; in experiment [1] (at 50.0 µM), 10.2%; in experiment [3] (setting [7]) it was 12%; in experiment [3] (setting [8]), 16%; in experiment [3] (at 50.0 µM), 3.4%. Besides, the growth inhibition in experiment [4] (setting [7]) was 19%; in experiment [4] (setting [8]), 23%; in experiment [4] (at 50.0 µM), 7.8%; in experiment [6] (setting [7]), 15%; in experiment [6] (setting [8]) it was 13%; in experiment [6] (at 50.0 µM) it was 4.1%. The growth inhibition is 8% in experiment [5] (setting [7]), 10% in experiment [5] (setting [8]) and 0.9% in experiment [5] (at 50.0 µM).
In the case of `COC1OC(CO)C(O)C(O)C1O` (stereo not drawn), the growth inhibition in experiment [1] (at 50.0 µM) is -6.55% and -5.05% and -29.2%; in experiment [2] (at 50.0 µM) it was -5.2% and 1.65% and -23.1%; in experiment [3] (at 50.0 µM) it was -4.3% and -4.25% and -9.9%; in experiment [4] (at 50.0 µM), 16.9% and -53.9% and -37.4%; in experiment [6] (at 50.0 µM), -12.3% and 5.7% and -2.25%; in experiment [5] (at 50.0 µM) it was 0.8% and 7.3% and -8.25%.
`O=C1OC(C(O)CO)C(O)=C1O` (stereo not drawn): the growth inhibition in experiment [1] (at 50.0 µM) is -17.1% and 7.7% and 12.5%; in experiment [2] (at 50.0 µM), -25.8% and 0.65% and -15.2%; in experiment [3] (at 50.0 µM), -4.15% and -7.6% and 14.5%; in experiment [4] (at 50.0 µM) it was -0.75% and -1.55% and 7.15%; in experiment [6] (at 50.0 µM), -1.7% and -0.25% and -0.3%; in experiment [5] (at 50.0 µM) it was 1.6% and 8.75% and 6.45%.
Take `CCOC(=O)CCC(N)C(=O)OCC` (stereo not drawn): the growth inhibition in experiment [1] (at 50.0 µM) was 20.8% and 1.45% and -26.1%; in experiment [2] (at 50.0 µM), -4.05% and -5.05% and -0.15%; in experiment [3] (at 50.0 µM) it was 8.4% and -2% and -19.9%; in experiment [4] (at 50.0 µM) it was 5.9% and -29.1% and -40.6%; in experiment [6] (at 50.0 µM) it was 1.45% and 7.05% and -8.7%; in experiment [5] (at 50.0 µM) it was 10.9% and 23.9% and -16.1%.
Consider `C1CCC(C2=NC3CCCCC3SC2)CC1` (stereo not drawn), for which the growth inhibition is -16% in experiment [2] (setting [7]); 99% (active) in experiment [2] (setting [8]); 93.5% (active) in experiment [2] (at 50.0 µM); 5% in experiment [3] (setting [7]); 86% (active) in experiment [3] (setting [8]); 93.9% (active) in experiment [3] (at 50.0 µM). Also, the growth inhibition in experiment [4] (setting [7]) is 10%; in experiment [4] (setting [8]), 96% (active); in experiment [4] (at 50.0 µM), 90.1% (active); in experiment [6] (setting [7]), 6%; in experiment [6] (setting [8]), 98% (active); in experiment [6] (at 50.0 µM) it was 92.1% (active). Also, the growth inhibition in experiment [5] (setting [7]) is -20%; in experiment [5] (setting [8]), 98% (active); in experiment [5] (at 50.0 µM), 91.2% (active).
For `CC(O)c1cccnc1` (stereo not drawn), the growth inhibition in experiment [2] (setting [7]) is 10%; in experiment [2] (setting [8]), 1%; in experiment [2] (at 50.0 µM), 49.6%; in experiment [3] (setting [7]) it was 4%; in experiment [3] (setting [8]), -1%; in experiment [3] (at 50.0 µM), 20%. Also, the growth inhibition in experiment [4] (setting [7]) is 20%; in experiment [4] (setting [8]) it was 41%; in experiment [4] (at 50.0 µM) it was 58.1%; in experiment [6] (setting [7]), -6%; in experiment [6] (setting [8]), 47%; in experiment [6] (at 50.0 µM), 28.6%. Besides, the growth inhibition is -9% in experiment [5] (setting [7]), 51% in experiment [5] (setting [8]) and 66% in experiment [5] (at 50.0 µM).

For the origin of these results see PubChem BioAssay (NCI).
